Reference: the supplement of paper PMC6555819

Tests used:
Test in all cases: PBM binding z-score (relative to random genomic background probes); higher = stronger binding; sequences stand for … in GC…GCGATTGACAGCGTAGAATGAAGG
[1] = tested on: PPARg:RXRa DBDmut IVT, anti-RXR (DBD mutation: RXRa K156A/R161A, NR concentration 270 nM, RXRa partner concentration 90 nM)
Outline: (§1)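 On custom Agilent 4×180K arrays, double-stranded probes with 34-nt variable regions carried direct-repeat seeds, single-nucleotide variants, half-site ablations or random human genomic background. Ligand-free nuclear receptor dimers were applied for 1 h, and binding was read with antibodies against each partner (one per run). Binding z-scores come from regression-normalized fluorescence, with the random background probes as reference.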

[2] = tested on: PPARg:RXRa IVT, anti-PPARg (NR concentration 270 nM, RXRa partner concentration 90 nM)
Outline: as §1

[3] = tested on: PPARg DBDmut:RXRa IVT, anti-PPARg (DBD mutation: PPARg1 K132A/R137A, NR concentration 270 nM, RXRa partner concentration 90 nM)
Outline: as §1

[4] = tested on: PPARg DBDmut IVT, anti-PPARg (DBD mutation: PPARg1 K132A/R137A, NR concentration 270 nM)
Outline: as §1

[5] = tested on: PPARg homodimer (NR concentration 180 nM)
Outline: as §1

[6] = tested on: PXR:RXRa (NR concentration 270 nM, RXRa partner concentration 90 nM)
Outline: as §1

[7] = tested on: PXR homodimer (NR concentration 270 nM)
Outline: as §1

[8] = tested on: RARa:RXR (NR concentration 270 nM, RXRa partner concentration 90 nM)
Outline: as §1

[9] = tested on: RARa homodimer (NR concentration 270 nM)
Outline: as §1

[10] = tested on: RARb:RXRa (NR concentration 270 nM, RXRa partner concentration 90 nM)
Outline: as §1

[11] = tested on: RARb homodimer (NR concentration 270 nM)
Outline: as §1

[12] = tested on: RARg:RXRa (NR concentration 270 nM, RXRa partner concentration 90 nM)
Outline: as §1

[13] = tested on: RARg homodimer (NR concentration 270 nM)
Outline: as §1

[14] = tested on: RXRa DBDmut IVT, anti-RXR (DBD mutation: RXRa K156A/R161A, NR concentration 90 nM)
Outline: as §1

[15] = tested on: RXRa homodimer (NR concentration 180 nM)
Outline: as §1

[16] = tested on: THRa:RXRa (NR concentration 90 nM, RXRa partner concentration 90 nM)
Outline: as §1

[17] = tested on: THRa homodimer (NR concentration 90 nM)
Outline: as §1

[18] = tested on: VDR homodimer (NR concentration 270 nM)
Outline: as §1

| Sequence | PBM binding z-score [1] | PBM binding z-score [2] | PBM binding z-score [3] | PBM binding z-score [4] | PBM binding z-score [5] | PBM binding z-score [6] | PBM binding z-score [7] | PBM binding z-score [8] | PBM binding z-score [9] | PBM binding z-score [10] | PBM binding z-score [11] | PBM binding z-score [12] | PBM binding z-score [13] | PBM binding z-score [14] | PBM binding z-score [15] | PBM binding z-score [16] | PBM binding z-score [17] | PBM binding z-score [18] |
| --- | --- | --- | --- | --- | --- | --- | --- | --- | --- | --- | --- | --- | --- | --- | --- | --- | --- | --- |
| TCTCGGAGCACACGAAGGTCAGAGCTTTCCAGAG | 0.43 | 0.198 | -0.909 | -1.03 | 0.396 | 1.12 | -1.04 | 1.49 | -1.5 | 2.39 | 2.66 | 2.84 | 1.83 | -0.242 | 1.7 | 1.35 | -0.853 | -0.73 |
| GCAGACAGGTGCAACGCAGGTAACTCAGGGTGGC | -0.637 | -0.593 | -1.75 | -1.51 | -0.974 | -0.377 | -0.796 | 0.0404 | -1.09 | -0.3 | -0.431 | -0.314 | -0.365 | 0.123 | 0.00957 | 2.13 | -0.805 | -0.15 |
| TCATATAGGTAAACAGGTGACAGTCCGTAAGTTA | 4.87 | 4.6 | 1.49 | 1.05 | 0.856 | 0.915 | 0.237 | 0.971 | 0.875 | 0.779 | 0.765 | 0.72 | 0.419 | 1.37 | 1.12 | 0.614 | 0.354 | 0.168 |
| ATACCAAAGTGATCGTGAGGTCGTTGATACTAAC | -0.498 | 0.345 | 0.693 | 0.857 | 0.565 | 1.86 | 1.59 | 1.59 | 0.386 | 0.514 | 1.13 | 0.445 | 0.273 | 1.02 | 0.855 | 2.76 | 2.01 | 3.16 |
| ATCTCTAGGTAACAAGTTCAGTGGAAGAGAGGAC | 3.2 | 3.02 | 0.956 | 1.34 | 1.43 | 1.66 | 1.48 | 1.15 | 1.39 | 1.8 | 1.89 | 1.22 | 1.25 | 1.13 | 0.888 | 1.56 | 1.13 | 2.02 |
| TGAATGAGGTTATAAGATCAGTGAACGTTGCAAA | 1.21 | 1.6 | 1.17 | 0.745 | 0.394 | 0.814 | 0.0458 | 1.62 | 0.171 | 1.25 | 0.307 | 1.49 | 0.953 | 0.773 | 1.95 | 1.69 | 0.0121 | 0.482 |
| AGAATGTGGTTATACGTAGATCAGGGAAGAAAGT | -0.104 | 0.38 | 1.04 | 0.755 | 0.355 | 0.214 | 0.82 | 0.282 | 0.734 | 0.0601 | 0.494 | 0.184 | 0.305 | 0.187 | -0.0859 | 0.207 | 0.0442 | -0.179 |
| CGAAATAGGTCATTGACAGGACAGTGAATAGTAA | 7.51 | 7.87 | 3.54 | 2.18 | 3.02 | 3.03 | 0.444 | 4.06 | 1.24 | 4.3 | 3.34 | 5.81 | 4.98 | 2.23 | 4.21 | 3.01 | 0.329 | 1.15 |
| CCGAGTAGGTTATGGTGCATTCAGGCAACGGTGA | 3.71 | 2.67 | 0.333 | -0.183 | 1.25 | -0.0319 | 0.413 | 0.311 | 0.498 | 0.711 | 1.06 | 0.337 | 0.381 | 0.527 | 0.5 | 0.6 | 0.468 | 0.619 |
| CCTCGGAGGACCACAGGAGGTCAGAGCTGCCAGA | -0.849 | -0.16 | -0.752 | -1.46 | 1.3 | 2.22 | 0.21 | 2.45 | 0.245 | 2.18 | 3.17 | 2.2 | 2.01 | -0.446 | 1.85 | 2.76 | 0.73 | 0.746 |
| ACTCGGAGGACAAGGGTCAGAGCTACGCCAGTGA | 0.222 | 1.88 | -0.0175 | 0.0941 | 1.36 | 1.93 | -0.342 | 2.63 | 0.214 | 3.29 | 3.36 | 3.88 | 3.19 | 0.24 | 2.82 | 2.28 | 0.361 | 1.05 |
| TTACCAAGGTGAACGTCGTTGATCCCTCTGTAGA | 2.54 | 3.17 | 0.0811 | 1.09 | 0.021 | 0.627 | -0.305 | 1.26 | -0.00319 | 1.77 | 0.909 | 0.602 | 0.629 | -0.298 | 1.19 | 2.32 | 0.991 | -0.626 |
| GGTACGAGGGCATTCGAGTTGATAGCATGGCGAT | 1.41 | 1.41 | -0.377 | -0.67 | -0.0678 | 3.64 | 1.73 | 0.568 | -0.0392 | 1.95 | 0.849 | 1.06 | 1.61 | 3.01 | 0.971 | 3.28 | -0.337 | 3.68 |
| AGAATGAGCTTATACGTAGATCAGGGAAGAAAGT | -1.19 | -0.676 | 0.558 | 0.438 | -0.99 | -0.359 | -0.186 | -0.221 | -0.183 | -1.13 | -0.75 | -0.102 | -0.0616 | -0.769 | -0.13 | -0.46 | -0.669 | -0.447 |
| TCTATTAGTTGATTACGGCAACCGAAACAGCGGA | 2.26 | 0.246 | 1.27 | 1.25 | 1.11 | 0.471 | 0.751 | 0.595 | 1.59 | 0.331 | -0.0417 | 0.252 | 0.426 | 1.38 | 0.521 | 0.122 | 0.312 | 0.575 |
| TCATATAGGTAAACAGGTAAAAGTCCGTAAGTTA | 4.45 | 3.81 | 1.35 | 1.75 | 0.996 | 0.894 | 0.723 | 1.14 | 1.5 | 0.628 | 0.493 | 0.41 | 0.406 | 1.53 | 0.676 | 0.697 | 0.445 | 0.448 |
